From PubChem BioAssay come the findings set out here.

Assay [1] in a line: HepG2 liver cancer cell viability effects, profiling panel, resazurin fluorescence, 24 h, PK04 Diversity Set (AID 1172). Note: test concentration not given here. Particulars: higher = more signal. (Alamar Blue is a resazurin reagent that responds to reducing activity.)
The nature of assay [2]: basal S. cerevisiae growth modulation, no modifier, primary screen, OD600, strain BY4716, 24 h, basal condition (AID 1173). The following applies: OD600, 24 h, higher = more signal, called active from +8 up or from −8 down.
The nature of assay [3]: MM1S myeloma cell viability, profiling panel, resazurin fluorescence, basal, 24 h, PK04 Diversity Set (AID 1174).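 Note: MM1S multiple myeloma cell line; test concentration not given here.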 Particulars: higher = more signal, called active from +8 up or from −8 down.
The target of assay [4] is Dihydroorotate dehydrogenase (quinone), mitochondrial (Plasmodium falciparum (isolate 3D7)) (UniProt Q08210). In words: PfDHODH enzyme inhibitors, primary screen, biochemical, C-terminal His tag, absorbance 600 nm (AID 1175).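 Note: recombinant parasite enzyme with a five histidine tag at its C terminus; test concentration not given here.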 Particulars: DCIP absorbance 600 nm, higher = more signal, called active from +8 up or from −8 down.
Chain of Dihydroorotate dehydrogenase (quinone), mitochondrial (Plasmodium falciparum (isolate 3D7)) (Q08210 whole entry, looked up): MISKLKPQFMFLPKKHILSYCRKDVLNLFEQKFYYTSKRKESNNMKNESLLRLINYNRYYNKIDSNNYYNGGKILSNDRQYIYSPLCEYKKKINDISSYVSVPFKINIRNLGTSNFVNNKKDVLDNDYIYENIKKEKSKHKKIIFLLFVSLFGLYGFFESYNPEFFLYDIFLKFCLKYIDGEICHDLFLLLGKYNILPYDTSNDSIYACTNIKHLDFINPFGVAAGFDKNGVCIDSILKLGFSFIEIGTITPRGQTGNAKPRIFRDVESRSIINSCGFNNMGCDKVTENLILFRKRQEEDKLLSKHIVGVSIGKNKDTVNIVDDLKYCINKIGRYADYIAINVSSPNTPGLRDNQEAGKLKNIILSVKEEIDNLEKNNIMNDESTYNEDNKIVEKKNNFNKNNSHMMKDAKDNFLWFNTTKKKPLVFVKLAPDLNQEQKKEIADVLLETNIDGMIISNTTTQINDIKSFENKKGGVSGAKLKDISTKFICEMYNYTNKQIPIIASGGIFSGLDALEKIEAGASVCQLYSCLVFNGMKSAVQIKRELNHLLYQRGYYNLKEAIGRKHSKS
A short description of assay [5]: P. aeruginosa biofilm formation inhibitors, primary screen, strain PAO1, LB-PBS medium, absorbance 600 nm (AID 1176). Note: test concentration not given here. Particulars: P. aeruginosa PAO1 growth/biofilm, A600, 12 h; higher = more signal.
Assay [6] is described as follows: S. cerevisiae RM11-1a growth modifiers, primary screen, strain RM11-1a, OD600, basal, 24 h (AID 1177).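 Note: cultures grown under basal conditions with no added stressor; test concentration not given here.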 The following applies: OD600, 24 h, higher = more signal, called active from +8 up or from −8 down.
A short description of assay [7]: E. coli acrAB mutant growth effects, primary screen, E. coli filamentation inducers, strain DRC39, OD650, 24 h (AID 1178).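 Note: growth measured as culture turbidity by optical density at 650 nm; test concentration not given here.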 Particulars: higher = more signal, called active from +8 up or from −8 down.
The nature of assay [8]: E. coli acrAB mutant growth effects, primary screen, E. coli filamentation inducers, strain DRC39, OD650, 48 h (AID 1179).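 Note: screen aims at cell division blockers that make cells filament.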 Particulars: E. coli DRC39 delta-acrAB growth, higher = more signal, called active from +8 up or from −8 down.
Assay [9] can be described thus: RPMI8226 myeloma cell viability, profiling panel, resazurin fluorescence, basal, 24 h, PK04 Diversity Set (AID 1180).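 Note: RPMI8826 multiple myeloma cell line at 5000 cells per well; test concentration not given here.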 Particulars: higher = more signal.
The target in assay [10] is E3 ubiquitin-protein ligase XIAP (Homo sapiens) (UniProt P98170). In words: XIAP binders, primary screen, biophysical, small-molecule microarray, fluorescence 635 nm (AID 1181).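 Note: score merges 667 nm emission and signal to noise over triplicate slides.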 Particulars: small-molecule microarray binding, higher = more signal.
Chain of E3 ubiquitin-protein ligase XIAP (Homo sapiens) (P98170 whole entry, looked up): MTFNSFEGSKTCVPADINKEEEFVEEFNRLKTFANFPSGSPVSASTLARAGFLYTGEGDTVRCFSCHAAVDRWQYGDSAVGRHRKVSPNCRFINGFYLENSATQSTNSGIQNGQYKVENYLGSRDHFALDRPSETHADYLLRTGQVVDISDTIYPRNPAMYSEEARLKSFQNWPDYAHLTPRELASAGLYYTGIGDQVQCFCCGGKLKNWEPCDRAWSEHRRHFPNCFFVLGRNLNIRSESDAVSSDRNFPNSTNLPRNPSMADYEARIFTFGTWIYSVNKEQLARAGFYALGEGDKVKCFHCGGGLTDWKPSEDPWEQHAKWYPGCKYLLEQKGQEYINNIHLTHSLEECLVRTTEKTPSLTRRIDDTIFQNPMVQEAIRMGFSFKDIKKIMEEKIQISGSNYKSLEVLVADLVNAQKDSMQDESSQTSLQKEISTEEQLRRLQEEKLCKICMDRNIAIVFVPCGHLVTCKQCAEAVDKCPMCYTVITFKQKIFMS

Active and inactive are the calls of the source. Unless noted, the rule behind the calls is not given here.

Regarding `CC(C)C[C@@H]1NC(=O)[C@@H]2C[C@H](C(=O)NCCCCCNC(=O)CS)[C@H](c3ccc(O)cc3)N2C1=O`, the z-score in assay [1] is 0.432; in assay [2] it was -1.44 (inactive); in assay [3], 0.974 (inactive); in assay [5], 2.91 (inactive); in [6] it was -1.38 (inactive); in [7] it was -0.692 (inactive). The z-score in assay [8] is -0.539 (inactive); in [9] it was 0.718. Also, the composite z-score in [4] was -0.24 (inactive); in [10] it was 0.302.
Regarding `COc1ccc(CCNC(=O)[C@@H]2c3ccccc3C(=O)N(C(C)C)[C@H]2c2ccc(CO)cc2)cc1`, the z-score was 0.862 in assay [1]; -0.313 (inactive) in [2]; 1.35 (inactive) in [3]; -0.935 (inactive) in assay [5]; 0.326 (inactive) in [6]; 0.364 (inactive) in assay [7]. Moreover, the values for the z-score in assay [8] and in [9] were 0.246 (inactive) and 1.53, respectively. For the same compound, the composite z-score in [4] was 0.261 (inactive); in [10], -0.178.
Turning to `C=CC[C@H](OC(=O)Nc1ccc(SC)cc1)c1ccc(O)c(F)c1`, the z-score was -0.124 in [1]; -15.5 (active) in assay [2]; -0.868 (inactive) in assay [3]; 1.1 (inactive) in assay [5]; -11 (active) in assay [6]; 0.332 (inactive) in [7]. Besides, the figures for the z-score in assay [8] and in assay [9] were -0.343 (inactive) and -1.54, respectively. Also, the results for the composite z-score in [4] and in assay [10] were -1.32 (inactive) and 0.0297, respectively.
Take `COc1cccc(C)c1NC(=O)O[C@H]1[C@H](OC(=O)Nc2ccc3c(c2)OCO3)[C@H](OC(=O)Nc2ccc3c(c2)OCO3)[C@@H](OC)O[C@@H]1CO`: the z-score in assay [1] was -0.73; in assay [2] it was 1.27 (inactive); in [3] it was -0.494 (inactive); in [5], 0.606 (inactive); in assay [6], 1.6 (inactive); in [7], 0.84 (inactive). The z-score in assay [8] was -0.0834 (inactive); in assay [9] it was -0.708. For the same compound, the figures for the composite z-score in assay [4] and in [10] were -0.713 (inactive) and 1.64, respectively.
Turning to `CN1C(=O)C2C=CC(C(O)c3cccs3)N(N(c3ccccc3)c3ccccc3)C2C1=O` (stereo not given), the z-score in [1] is -0.428; in assay [2], 0.754 (inactive); in assay [3] it was -1.13 (inactive); in [5] it was 0.419 (inactive); in [6], 0.567 (inactive); in [7], -0.483 (inactive). Also, the z-score in [8] was 0.0156 (inactive); in assay [9], -0.985. The figures for the composite z-score in [4] and in assay [10] were 0.656 (inactive) and 0.462, respectively.
Regarding `C=CCC(OC(C)=O)[C@@H]1[C@@H](N(Cc2cccc3ccccc23)C(=O)c2ccc(C)cc2)c2cc(OCCCO)ccc2N1C(=O)Cc1ccc2ccccc2c1` (stereo not given in full), the z-score in assay [1] was 0.0546; in assay [2], -1.34 (inactive); in [3] it was 0.802 (inactive); in assay [5] it was 0.0642 (inactive); in assay [6] it was -1.31 (inactive); in assay [7], 0.72 (inactive). The z-score was 1.28 (inactive) in assay [8] and 0.608 in assay [9]. Moreover, the composite z-score in [4] is -2.08 (inactive); in assay [10], 0.0264.
Consider `COCCCNC(=O)[C@@]1(Cc2ccccc2I)c2ccccc2C(=O)N(Cc2ccccc2C(F)(F)F)[C@H]1c1ccc(CO)cc1`, for which the z-score in assay [1] was 0.331; in assay [2], -0.088 (inactive); in assay [3], 0.377 (inactive); in [5] it was -0.963 (inactive); in assay [6], 1.38 (inactive); in [7], 0.309 (inactive). The values for the z-score in assay [8] and in assay [9] were 0.324 (inactive) and 0.426, respectively. Also, the figures for the composite z-score in assay [4] and in [10] were 0.543 (inactive) and -0.223, respectively.
Turning to `CC(C)C[C@H]1NC(=O)CNC(=O)[C@@]23C(=O)N[C@@H](Cc4ccccc4)C2[C@H](C)[C@@]2(C)O[C@H]2C3/C=C/C/C=C\CNC1=O` (stereo not given in full), the z-score in assay [1] is -0.657; in [2], -0.572 (inactive); in assay [3], 0.105 (inactive); in [5], 1.11 (inactive); in [6] it was 0.0636 (inactive); in assay [7] it was -0.288 (inactive). Besides, the z-score was -0.141 (inactive) in [8] and 0.293 in assay [9]. Also, the composite z-score is -0.341 (inactive) in assay [4] and -0.122 in [10].
Turning to `CC(C)c1ccc(NN2C(C(O)c3ccccc3)C=CC3C(=O)N(c4ccccc4)C(=O)C32)cc1` (stereo not given), the z-score in assay [1] was 0.685; in [2] it was -1.79 (inactive); in assay [3], -2.57 (inactive); in assay [5] it was 1.16 (inactive); in [6] it was 1.58 (inactive); in assay [7], 0.493 (inactive). Moreover, the z-score in [8] was 0.289 (inactive); in [9], 0.039. Further, the composite z-score in assay [4] is 1.25 (inactive); in [10], -0.0669.
Consider `CC1CC/C=C\[C@H]2OC34C=CCN(C(C)C)C(=O)[C@H]3N(C(C)CO)C(=O)[C@@H]4C2C(=O)O1` (stereo not given in full), for which the z-score in assay [1] was 0.741; in assay [2], 0.306 (inactive); in assay [3] it was 1.05 (inactive); in assay [5], 2.9 (inactive); in [6], 0.477 (inactive); in assay [7], 0.355 (inactive). For the same compound, the z-score was 0.553 (inactive) in [8] and 0.832 in [9]. In addition, the composite z-score in assay [4] is -0.0766 (inactive); in assay [10] it was 0.0345.
For the compound `C=CCNC(=O)[C@H]1[C@@H]2C(=O)O[C@@H](c3ccccc3)[C@@H](c3ccccc3)N2[C@@H](c2ccc(O)cc2)[C@]12C(=O)N(C(=O)OCCOC)c1ccc(C#Cc3ccc(OC)cc3)cc12`, the z-score in assay [1] was 0.267; in assay [2], 0.469 (inactive); in assay [3], -0.466 (inactive); in assay [5] it was 0.485 (inactive); in [6] it was 0.539 (inactive); in assay [7], -1.2 (inactive). Also, the values for the z-score in [8] and in [9] were -0.844 (inactive) and -0.772, respectively. Further, the results for the composite z-score in assay [4] and in assay [10] were -0.208 (inactive) and -0.0427, respectively.
As for `[N-]=[N+]=NCc1ccccc1[C@H]1OC(c2ccc(OCCCO)cc2)=N[C@@]1(Cc1ccccc1N=[N+]=[N-])C(=O)N1CCOCC1`, the z-score in [1] was -0.317; in [2], -0.783 (inactive); in assay [3], -2.46 (inactive); in assay [5] it was 0.438 (inactive); in assay [6], 1.43 (inactive); in [7] it was -0.33 (inactive). The z-score in [8] was -0.799 (inactive); in [9], -2.58. Besides, the values for the composite z-score in assay [4] and in [10] were 1.03 (inactive) and 0.122, respectively.
With `Cc1ccc(S[C@]2(C(=O)NCC(C)C)CC(=O)N(C(C)C)[C@@H]2c2ccc(CO)cc2I)cc1`, the z-score is -0.16 in assay [1]; -2.09 (inactive) in [2]; -1.52 (inactive) in assay [3]; -0.288 (inactive) in assay [5]; -0.91 (inactive) in [6]; 0.485 (inactive) in assay [7]. The z-score in assay [8] was -0.117 (inactive); in assay [9], -1.8. The figures for the composite z-score in assay [4] and in assay [10] were -0.332 (inactive) and -0.128, respectively.
